The whole screen tested about 290,000 compounds, of which about 2,700 (0.93%) were called active. How the calls were made is not given here. Shown is part of a subset that was picked to be rich in actives.
Biological target: Eukaryotic translation initiation factor 4H (Homo sapiens) (UniProt Q15056)
Assay: eIF4H binding inhibition – biochemical, uHTS, fluorescence polarization, translation initiation inhibitor project, primary screen (AID 2012);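 further: calls also rest on retests at 20 µM and on dose response follow-up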
Conditions: eIF4H fluorescence polarization binding assay, stronger effect = higher value

SMILES	inhibition (at 35 µM)	inhibition (confirmation average, at 20 µM) [%]
CCSCc1nc(N)nc(NCCc2ccccc2)n1	-0.9% (inactive)	
COc1ccc(C(=O)NC(=S)N2CCCCC2c2cccnc2)cc1OC (centres undefined)	2% (inactive)	
COc1ccc(C(=S)Nc2ccccc2)cc1	-0.5% (inactive)	
O=C(CNC(=O)C1COc2ccccc2O1)N/N=C/c1cc(Br)c(O)c(Br)c1 (centres undefined)	7.4% (inactive)	
N#Cc1ccccc1CN1C(=O)S/C(=C/c2cccn2-c2cccc(C(=O)O)c2)C1=O	81.6% (active)	74.8
CCn1c(=O)c2ccccc2n(CC(=O)N2CCCc3ccccc32)c1=O	-6.1% (inactive)	
CCC(=O)N1CCCc2ccccc21	100% (active)	
Cc1cc(=O)oc(C)c1C(=O)NCc1ccc(F)cc1	0.5% (inactive)	
Cc1ccc(S(=O)(=O)N2CCC(Oc3ccc(-n4cnnn4)cc3)CC2)cc1	1.6% (inactive)	
O=c1[nH]c(=S)[nH]c2[nH]c(=S)[nH]c12	88.2% (active)	
Cc1cccc(N=C2NC(=O)/C(=C/c3cn(C)c4ccccc34)S2)c1	2.5% (inactive)	
CNC(=S)N1CCC(NC(=O)C(Cc2ccc(F)cc2)NC(C)=O)CC1 (centres undefined)	63.8% (active)	
Cc1ccc(-c2nn(-c3ccccc3)cc2/C=C2\SC(=S)N(CCCCCC(=O)O)C2=O)o1	78.9% (active)	68.5
Cc1cccc(NC(=O)CN2C(=O)c3ccccc3C2=O)c1C	9.4% (inactive)	
C=CCN1C(=O)C2(OCCCO2)c2cccc(Cl)c21	0.1% (inactive)	
Cn1c(=O)[nH]c(=O)c2c1nc(N1CCN(C(c3ccccc3)c3ccccc3)CC1)n2CCO	0.3% (inactive)	
O=C(NC1CCC(O)CC1)c1ccccc1OCc1ccc(F)cc1 (centres undefined)	4.1% (inactive)	
CCc1nnc(NC(=O)c2nc3nccc(C)n3n2)s1	-4% (inactive)	
COc1cc(/C=N/NC(=O)c2cc(C)n(-c3ccc(F)cc3)c2C)cc(OC)c1O	0.7% (inactive)	
COc1cc(/C=N\Nc2ccc([N+](=O)[O-])cn2)ccc1OCC(=O)O	-3.4% (inactive)	
O=C(/C=C/c1ccco1)Nc1ccc(Oc2ccccc2)cc1	2.4% (inactive)	
Cc1cc(OC(=O)c2c(Cl)cccc2Cl)nc(C)n1	-11.4% (inactive)	
O=C(CCc1ccccc1)Nc1ccnn1C1CCN(Cc2ccc(OCCO)cc2)CC1	5.2% (inactive)	

SMILES	inhibition (at 35 µM)	inhibition (confirmation average, at 20 µM) [%]
Cc1cc(=O)[nH]c(=S)[nH]1	2.4% (inactive)	
Cc1cc(CN(C)C(=O)c2cc(COc3ccc(C)c(C)c3)on2)n[nH]1	-4.1% (inactive)	
Cc1cc2ccccc2n1CCC(=O)O	52.4% (active)	80.5
CS(=O)(=O)C1=NN2C(=N)/C(=C\c3ccc(OCCOc4ccccc4)cc3)C(=O)N=C2S1	16.1% (inactive)	
O=C(CC12CC3CC(CC(C3)C1)C2)NCc1ccco1	-1% (inactive)	
O=C(c1ccc(S(=O)(=O)N2CCOCC2)cc1)N1CCN(c2ccccc2)CC1	-4.2% (inactive)	
COCCCNC(=O)Cc1ccc(-n2c(C)nc3cccnc32)cc1	63.6% (inactive)	13.7
O=C(OCc1cc2ccccc2[nH]c1=O)c1cccnc1	-7.3% (inactive)	
CCN1C(=O)/C(=c2\s/c(=C3\Sc4ccccc4N3C)c(=O)n2C)N(C)C1=S	-3% (inactive)	
CN(C)S(=O)(=O)c1cccc(-c2nn(-c3ccccc3)cc2/C=C2\SC(=S)N(CC(=O)O)C2=O)c1	47.3% (inactive)	
COc1ccc(OCc2cc(C(=O)NCC3(C)COC3)no2)c(Cl)c1	-2.3% (inactive)	
Cc1ccc(Cn2c(C)nc3c(c2=O)c2nc4ccccc4nc2n3Cc2ccco2)cc1	18% (inactive)	
O=C1OCC2=C1C(c1ccccc1)CC(=O)N2c1cccc(F)c1 (centres undefined)	4.2% (active)	96.6
CCN(CC(=O)NCc1cccs1)C(=O)c1ccccc1F	-2.7% (inactive)	
CCN1CCN(CCNC(=O)c2ccc3c(c2)NC(=O)/C(=C\c2ccc(OC)c(OC)c2)S3)CC1	22.4% (inactive)	
COCCNC(=O)c1ccccc1NS(=O)(=O)c1ccc(C)c([N+](=O)[O-])c1	9.2% (inactive)	
Cc1nn(C)cc1S(=O)(=O)N1CCN(c2ccc(F)cc2)CC1	1% (inactive)	
N/C(=N\OS(=O)(=O)c1cccc([N+](=O)[O-])c1)c1ccncc1	73.8% (active)	88.7
CCOC(=O)C1=C(C)NC(=S)NC1c1cccs1 (centres undefined)	-5% (inactive)	
Cc1cc(NC(=O)CN2CCCC(C)C2)n(-c2nc3ccccc3s2)n1 (centres undefined)	-0.6% (inactive)	
C/C(=N\Nc1ncc(Cl)cc1Cl)c1ccc(S(=O)(=O)NCc2ccco2)cc1	-4.5% (inactive)	
O=C(CN1CCc2cc3c(cc2C1)OCCCO3)Nc1ccccc1	4.5% (inactive)	
CCCc1ccc(OCC(O)CN2CCN(CCO)CC2)cc1 (centres undefined)	-2.4% (inactive)	

SMILES	inhibition (at 35 µM)	inhibition (confirmation average, at 20 µM) [%]
CCN(CC)S(=O)(=O)c1ccc(-c2cn3ccc(C)cc3n2)cc1	1.1% (inactive)	
O=C(Nc1ccc2c(c1)OCO2)c1sc2cc(Cl)ccc2c1Cl	-4% (inactive)	
CCc1c(-c2ccccc2)nc(N)c(C#N)c1-c1cccs1	-8.4% (inactive)	
COc1ccc(S(=O)(=O)N2CCOC2CNC(=O)C(=O)NCc2ccncc2)cc1C (centres undefined)	-2.1% (inactive)	
CCC(NC(=O)C1CCCC1)c1ccc(C)cc1 (centres undefined)	-4.3% (inactive)	
Cc1c(-c2cccc(Cl)c2)nc2ccccc2c1C(=O)OCC(=O)N(C)C1CCS(=O)(=O)C1 (centres undefined)	-7% (inactive)	
CCc1nc(N2CCN(C(C)=O)CC2)c2c3c(sc2n1)CCCC3	-5.1% (inactive)	
S=C(NCCc1ccccc1)N1CCn2cccc2C1c1ccncc1 (centres undefined)	8.3% (inactive)	
O=C(N/N=C/c1cccc([N+](=O)[O-])c1)c1ccncc1	0.8% (inactive)	
O=c1c(-c2cccc(Cl)c2)c[nH]n1-c1ccccc1	4.3% (inactive)	
COc1ccccc1NC(=O)CSc1nnc(C)n1CC1CCCO1 (centres undefined)	-1.3% (inactive)	
Cc1ccccc1NC(=O)CCNS(=O)(=O)c1ccc2[nH]c(=O)oc2c1	-5.4% (inactive)	
Cn1c(=O)n(C)c2cc(C(=O)Nc3ccc4c(c3)OCO4)ccc21	-6.6% (inactive)	
COc1ccc(CCNC(=O)CN(C)S(=O)(=O)c2ccc3nc(C)sc3c2)cc1OC	-3% (inactive)	
Cc1c(-c2ccccc2)nc(N)c(C#N)c1-c1cccs1	7.1% (inactive)	
COC(=O)Cc1ccc(NC(=S)NCc2ccc(Cl)cc2)cc1	2% (inactive)	
COc1ccc(C(C)=O)cc1CSc1nc2nc(C)cc(C)n2n1	1.9% (inactive)	
C/C(=N\NC(=O)CC(C)C)c1c(C(F)(F)F)[nH]n(-c2nc3ccccc3s2)c1=O	-5.6% (inactive)	
CC(c1ccccn1)N(C)C(=O)c1ccc2nc(Cc3cccc(Cl)c3)oc2c1 (centres undefined)	-0.5% (inactive)	
COc1ccc(NC(=O)C2=CC(c3ccc(OC)c(OC)c3)=NS(=O)(=O)N2C)cc1	1.5% (inactive)	
NS(=O)(=O)c1ccc(NC(=O)COC(=O)c2cc3ccccc3oc2=O)cc1	-1.4% (inactive)	
Cc1ccc(CNC(=O)CCS(=O)(=O)c2ccc3c(c2)CC(C)N3C(=O)C2CC2)o1 (centres undefined)	-4.8% (inactive)	
O=C(CCc1nnc2ccc(NCc3ccco3)nn12)Nc1cc(F)ccc1F	75.2% (active)	75.7

SMILES	inhibition (at 35 µM)	inhibition (confirmation average, at 20 µM) [%]
Cc1cc(=O)n2[nH]c(-c3sccc3-n3c(C)ccc3C)cc2n1	93.9% (active)	97.8
O=C(/C=C/Sc1ncn[nH]1)c1ccc(Cl)cc1	60.7% (active)	65.7
O=C(N/N=C/c1ccc([N+](=O)[O-])o1)c1cccc(S(=O)(=O)N2CCOCC2)c1	52% (active)	78.6
COc1ccc(Cl)cc1NC(=O)CCS(=O)(=O)c1ccc(Br)cc1	84.2% (active)	
O=C(O)c1cc(S(=O)(=O)NC2CCCc3ccccc32)ccc1O (centres undefined)	-2.4% (inactive)	
Cn1cccc1/C=C1\SC(=O)N(CC(=O)Nc2ccc(F)cc2)C1=O	1.6% (inactive)	
O=S1(=O)CCN(Cc2ccccc2Cl)CC1	56.9% (active)	81.5
COC(=O)c1ccc(COc2ccc(/C=C/C(=O)c3ccc(OC)c(CSCC(=O)O)c3)cc2OC)cc1	81% (active)	68.7
C=CCOc1cccc(C2C(C(=O)c3ccc(C)o3)=C(O)C(=O)N2CCCn2ccnc2)c1 (centres undefined)	-4.1% (inactive)	
Cc1cccn2c(=O)c(C=O)c(Nc3ccc(S(N)(=O)=O)cc3)nc12	-1.8% (inactive)	
CCCCNC(=O)C1(O)c2ccccc2NC(=O)N1c1ccc(Cl)cc1 (centres undefined)	-2.3% (inactive)	
Cn1c(-c2ccco2)nc2cc3ccccc3cc21	4.9% (inactive)	
Cc1cccn2c(=O)c3cc(C(=O)NCC4CCCO4)c(=N)n(Cc4ccc(F)cc4)c3nc12 (centres undefined)	-14.9% (inactive)	
CC(C)(C)C(=O)OCc1nc(-c2ccc(O)c(O)c2)cs1	1.2% (inactive)	
c1ccc(CCC2=NCCn3cccc32)cc1	61.9% (active)	
Cn1cccc1/C=N/NC(=O)c1ccc(OC(F)(F)C(F)F)cc1	9.7% (active)	56.1
COc1ccc(Br)cc1/C=N/NC(=O)c1cccc(S(=O)(=O)N2CCOCC2)c1	-3.8% (inactive)	
Cc1ccc(CS(=O)(=O)CCC(=O)NCc2ccc(F)cc2)cc1	-4.5% (inactive)	
CC(=O)c1cccc(NC(=O)C2CCN(C(=O)c3ccccc3Cl)CC2)c1	3.5% (inactive)	
O=C(O)CCn1c(Cc2ccccc2)nc2ccccc21	0.7% (inactive)	
Cc1ccc2nc3c(cc(C(=O)NCCc4ccccc4)c(=N)n3CC3CCCO3)c(=O)n2c1 (centres undefined)	94.7% (active)	
CSCCC(NC(=O)c1ccco1)C(=O)OCC(=O)Nc1ncc(Cl)c(C)c1Cl (centres undefined)	4.5% (inactive)	

Reference: PubChem BioAssay AID2012 (Sanford-Burnham Center for Chemical Genomics, 2009)
